PubChem BioAssay AID2546 (National Center for Advancing Translational Sciences (NCATS), 2010)
About 11,000 (3.5%) of roughly 310,000 compounds were called active. Entries that show only a call come without a potency. About 8% were inconclusive and are not listed. This excerpt belongs to a sample that is enriched for actives. Unmarked numbers belong to inactive results. Calls come from the whole dose curve; as a rule, active = well fitted inhibition curve with a large enough effect; inconclusive = small, poorly fitted or top-dose-only effect, or effect the other way; inactive = flat fitted curve, though single readings scatter.

test: VP16 counterscreen qHTS for inhibitors of ROR gamma transcriptional activity; conditions: Drosophila S2 Gal4-VP16 UAS-luciferase, luminescence, 20 h; series mostly up to 53.6 µM;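 note: Gal4-VP16 expression switched on by copper sulfate through the metallothionein promoter; nearly all actives have a fitted effect of over 50% in size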
Potency is the fitted concentration of half-maximal effect.

Question: With CCOc1cc(NC(=O)c2ccccc2C(=O)O)c(OCC)cc1NC(=O)c1ccccc1F as the compound, how does the Potency read?
Answer: The Potency was “inactive”.

Question: For COc1ccc(CNc2ncnc3ccccc23)cc1, which Potency is on record?
Answer: The Potency was 7.08 µM (active).

Question: Which Potency does the source give for CCOc1cc(-c2noc(CCCC(=O)NC3CCCCC3)n2)ccc1OC here?
Answer: Its Potency is “inactive”.

Question: Which Potency does the source give for C/C=C/C=N/NC(=O)c1ccncc1 here?
Answer: The Potency was “inactive”.

Question: Which Potency does the source give for CC(NCC(=O)Nc1cc(Cl)cc(Cl)c1)c1ccccc1 (stereo not given) here?
Answer: The Potency was “inactive”.

Question: Which Potency does the source give for O=[N+]([O-])c1ccc(O)c(/C=N/Nc2ccccc2[N+](=O)[O-])c1 here?
Answer: The Potency was “inactive”.

Question: Which activity, negative = inhibition does the source give for Cn1cccc1-c1nc2ccccc2n1C here?
Answer: The activity, negative = inhibition was -16.5% [at 10 µM].

Question: With Cn1nccc1CNC(=O)c1ccnn1C as the compound, how does the Potency read?
Answer: Its Potency is “inactive”.

Question: For COc1cc(S(=O)(=O)N2CCN=C2c2ccccc2)ccc1Cl, which Potency is on record?
Answer: The Potency was “inactive”.

Question: Which Potency does the source give for CCOC(=O)C1CCN(C(=O)Cn2nc(C)c3c(C)n(-c4ccccc4)nc3c2=O)CC1 here?
Answer: The Potency was “inactive”.

Question: With COC(=O)c1ccc(OC(=O)c2cnccn2)cc1 as the compound, how does the Potency read?
Answer: The Potency was “inactive”.

Question: With Cc1ccccc1OC/C(O)=C(\C#N)c1nc2ccccc2[nH]1 as the compound, how does the Potency read?
Answer: Its Potency is “inactive”.

Question: With Nc1cc(N)nc(SCc2cccc(F)c2)n1 as the compound, how does the Potency read?
Answer: The Potency was “inactive”.

Question: For NS(=O)(=O)c1ccccc1NC(=O)c1c(O)c2ccccc2[nH]c1=O, which Potency is on record?
Answer: Its Potency is “inactive”.

Question: Which Potency does the source give for CCOC(=O)c1ccc(NC2Nc3cc(C)nn3S2)cc1 (stereo not given) here?
Answer: The Potency was “inactive”.

Question: With O=[N+]([O-])c1cc([N+](=O)[O-])c(Oc2cc(F)cc(F)c2F)cc1NN1CCCCC1 as the compound, how does the Potency read?
Answer: The Potency was “inactive”.

Question: With O=C(Nc1ccc(Sc2ccc(Br)cc2)cc1)c1ccco1 as the compound, how does the Potency read?
Answer: Its Potency is 2.82 µM (active).

Question: With CC(=O)C1(C)N(O)C(C)(C)C(c2cccs2)=[N+]1[O-] (stereo not given) as the compound, how does the Potency read?
Answer: Its Potency is 10 µM (active).

Question: With CC(=O)Nc1cccc(Nc2nc(-c3cccs3)nc3ccccc23)c1 as the compound, how does the Potency read?
Answer: Its Potency is “inactive”.

Question: Which Potency does the source give for CCOc1ccc(C(=O)NC(=S)Nc2ccc(NC(=O)C(C)C)cc2)cc1[N+](=O)[O-] here?
Answer: Its Potency is “inactive”.

Question: Which Potency does the source give for CCN(CC(=O)Nc1ccc(Cl)c(S(=O)(=O)N(C)C)c1)Cc1nc2ccccc2c(=O)[nH]1 here?
Answer: Its Potency is “inactive”.

Question: With Cc1ccc(SCc2c(C(=O)N/N=C/C3CC=CCC3)nnn2-c2nonc2N)cc1 (stereo not given) as the compound, how does the Potency read?
Answer: The Potency was “inactive”.

Question: With Clc1ccc(-c2cc(-c3ccccn3)on2)c(Cl)c1 as the compound, how does the Potency read?
Answer: Its Potency is 7.08 µM (active).

Question: Which Potency does the source give for COCc1cc(C)n(CC(=O)NCC2CCCO2)c(=O)c1C#N (stereo not given) here?
Answer: The Potency was “inactive”.

Question: For Cc1ccc(OCC(=O)Nc2ccc(S(=O)(=O)Nc3ccccn3)cc2)cc1, which Potency is on record?
Answer: The Potency was “inactive”.

Question: With S=C(Nc1ccc(Cl)cc1Cl)N1CCCC1 as the compound, how does the Potency read?
Answer: Its Potency is “inactive”.

Question: Which Potency does the source give for COc1ccc(-c2cc(C(F)(F)F)nc(S(C)(=O)=O)n2)cc1OC here?
Answer: The Potency was 5.62 µM (active).

Question: With Nc1nc(Nc2ccccc2F)nc(NC2CCCCC2)c1[N+](=O)[O-] as the compound, how does the Potency read?
Answer: Its Potency is “inactive”.

Question: With CCCCCN(C(=O)CCC(=O)OCC(=O)NCc1ccc(OC)cc1)c1c(N)n(CCCC)c(=O)[nH]c1=O as the compound, how does the Potency read?
Answer: The Potency was “inactive”.

Question: With COc1cc(NC(=O)CN2C(=O)NC(C)(c3ccc(OC(F)F)cc3)C2=O)cc(OC)c1OC (stereo not given) as the compound, how does the Potency read?
Answer: The Potency was “inactive”.
